H9c2 protect = cardioprotection against H2O2-induced cell death, primary screen, uHTS, H9c2 cells, ATPLite luminescence | H9c2 cardiomyocytes, H2O2 injury protection, 2 h | hit rate 0.63% among 360,000 | protection from H2O2 cell death, % at 20 µM;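 active = compounds giving at least 50% protection of heart cells from peroxide-induced death in the single-dose screen, raw or plate-pattern-corrected value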;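 also: 0% = DMSO wells with peroxide and 100% = DMSO wells without peroxide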
PLC-gamma1 inh = PLC-gamma1 enzyme inhibitors, primary screen, biochemical, fluorescence, purified enzyme; 1-phosphatidylinositol 4,5-bisphosphate phosphodiesterase gamma-1 (Homo sapiens), P19174; AID 720700, 2013; fluorogenic substrate; inhibition, % at 12.2 µM; hit rate 0.84% among 370,000; in the data active = inhibition above about 9.5%
Target sequence (P19174 whole entry, looked up): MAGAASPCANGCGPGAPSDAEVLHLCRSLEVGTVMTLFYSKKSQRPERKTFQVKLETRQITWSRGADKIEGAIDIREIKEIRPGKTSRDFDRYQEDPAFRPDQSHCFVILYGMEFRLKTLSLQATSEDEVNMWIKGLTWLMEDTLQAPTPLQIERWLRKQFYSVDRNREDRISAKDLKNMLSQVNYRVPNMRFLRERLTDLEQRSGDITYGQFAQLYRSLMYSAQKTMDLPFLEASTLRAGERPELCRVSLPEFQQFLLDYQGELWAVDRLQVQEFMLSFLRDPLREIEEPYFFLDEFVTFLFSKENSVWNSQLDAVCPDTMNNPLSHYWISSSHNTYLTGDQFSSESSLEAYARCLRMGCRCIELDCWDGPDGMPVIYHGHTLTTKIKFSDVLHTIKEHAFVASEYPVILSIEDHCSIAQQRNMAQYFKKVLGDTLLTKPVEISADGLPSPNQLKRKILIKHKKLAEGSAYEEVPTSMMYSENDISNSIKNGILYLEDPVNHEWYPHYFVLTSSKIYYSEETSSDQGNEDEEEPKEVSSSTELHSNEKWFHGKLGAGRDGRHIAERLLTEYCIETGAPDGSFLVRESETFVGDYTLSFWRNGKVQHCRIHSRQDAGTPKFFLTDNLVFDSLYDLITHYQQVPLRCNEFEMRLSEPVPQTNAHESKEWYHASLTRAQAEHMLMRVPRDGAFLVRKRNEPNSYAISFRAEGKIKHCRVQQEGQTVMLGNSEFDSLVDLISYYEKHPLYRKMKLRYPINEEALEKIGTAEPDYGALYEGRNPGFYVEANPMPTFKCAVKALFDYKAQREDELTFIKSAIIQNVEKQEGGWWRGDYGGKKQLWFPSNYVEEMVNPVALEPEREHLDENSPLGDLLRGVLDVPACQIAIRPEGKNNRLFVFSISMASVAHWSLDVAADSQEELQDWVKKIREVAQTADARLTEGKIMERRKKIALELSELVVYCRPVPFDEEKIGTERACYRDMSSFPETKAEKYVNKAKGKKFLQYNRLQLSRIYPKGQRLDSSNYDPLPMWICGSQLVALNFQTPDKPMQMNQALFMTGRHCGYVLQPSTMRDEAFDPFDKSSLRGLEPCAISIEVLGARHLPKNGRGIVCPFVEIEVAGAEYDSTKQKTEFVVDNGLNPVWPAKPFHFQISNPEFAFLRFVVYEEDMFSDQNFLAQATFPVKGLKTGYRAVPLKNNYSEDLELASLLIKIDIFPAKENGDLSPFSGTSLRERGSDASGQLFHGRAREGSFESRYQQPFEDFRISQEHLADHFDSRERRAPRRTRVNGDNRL
FAS TE block = FAS thioesterase domain inhibitors, primary screen, biochemical, fluorescence intensity, uHTS; hit rate 0.67% among 360,000; inhibition, % at 15 µM; recombinant FAS-TE, OMFH fluorogenic substrate, fluorescence endpoint; Fatty acid synthase (Homo sapiens), P49327;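 active = compounds whose normalised, plate-corrected inhibition of enzyme fluorescence in the single-dose primary screen is 50% or more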;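 also: 0% = DMSO with enzyme and 100% = substrate without enzyme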
PLCb3 inh = human PLC-beta3 inhibitors, primary screen, biochemical, fluorescence. 1-phosphatidylinositol 4,5-bisphosphate phosphodiesterase beta-3 (Homo sapiens), Q01970. Purified PLC-beta3, fluorogenic substrate. inhibition, % at 12.2 µM. hit rate 0.18% among 370,000. AID 720704, 2013; in the data active = inhibition above about 11%;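 also: 0% = median of compound wells on plate and 100% = full blocker control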
FAS-TE conf = FAS thioesterase domain inhibitors, confirmation, biochemical, fluorescence intensity, single concentration; shares compounds with FAS TE block; hit rate 45% among 2,300; inhibition, % at 15 µM; recombinant FAS-TE, OMFH fluorogenic substrate; AID 624325, 2012;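 active = compounds inhibiting the enzyme by at least 50% at 15 µM in any one of the replicates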;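 also: 0% = enzyme with DMSO only and 100% = wells lacking enzyme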
An asterisk follows results filed as active; . = no result shown. Only some compounds are listed: those with a hit (about 2.2% of all), similar ones and a draw of the others.

SMILES	H9c2 protect	PLC-gamma1 inh	FAS TE block	PLCb3 inh	FAS-TE conf
Cn1c(/C=C/N(Cc2ccccc2)c2ccccc2)c([N+](=O)[O-])c(=O)n(C)c1=O	3	3	57*	2	47*
COc1ccc(NC(=O)Nc2ccc3c(c2)C(=O)N([C@H](C)CO)C[C@H](C)[C@@H](CN(C)Cc2ccc(Cl)c(Cl)c2)OCCCC[C@@H](C)O3)cc1	-11	2	62*	0	8
Oc1ccc(Cl)cc1C=Nc1ccccc1Br	48	6	-19	1	.
COc1ccc(OC)c(S(=O)(=O)N2CCN(c3ccccc3)CC2)c1	-5	1	8	-3	.
O=C(c1cccc(S(=O)(=O)N2CCCC2)c1)c1cccc(S(=O)(=O)N2CCCC2)c1	-25	2	54*	2	48*
CC(C)COc1ccc(C(=O)N/C(=C/c2cccc([N+](=O)[O-])c2)C(=O)O)cc1	2	-2	57*	-8	59*
CC[C@@H](C)[C@H](NC(=O)OC(C)(C)C)c1nnc(S(=O)(=O)Cc2cc(C)ccc2C)o1	-40	4	73*	5	79*
C=CCn1c(SCC(=O)N(C)C)nc2cc(C(=O)O)ccc2c1=O	1	4	-1	4	.
O=[N+]([O-])c1cc(-c2csc(NCCc3nc4cc(Cl)c(Cl)cc4n3CCCO)n2)ccc1Cl	8	-1	75*	-4	72*
COc1cc2c(-c3ccc4[nH]ccc4c3)c(-c3ccc(C#N)cc3)oc(=O)c2cc1OC	2	-69	55*	-98	28
CCc1ccc(/C=C/c2c([N+](=O)[O-])c(=O)n(C)c(=O)n2C)cc1	-4	5	9	-4	.
O=C(NCCc1ccccc1)c1ccc(Sc2ccccc2Cl)c([N+](=O)[O-])c1	.	1	.	0	.
C[C@@H]1CNCCN1c1ccc(N2CCN(Cc3ccccc3)[C@@H](C)C2)c(C#N)c1	.	-98	.	-125	.
O=C(Cc1n[nH]c(=O)c2ccccc12)OCC(=O)c1ccc(F)c(F)c1	27	1	-3	-2	.
CCC1=NN(C(=O)c2cccc(Br)c2)C(O)(c2ccc(Br)cc2)C1 (stereo unspecified)	-22	-3	52*	1	47
Cc1cccn2c(=O)c(/C=C(\C#N)S(=O)(=O)c3ccccc3)c(N3CCN(c4ccccc4)CC3)nc12	2	-2	66*	-10	0
O=C1OCCN1C(=O)[C@H]1[C@H](c2ccc(Cl)cc2)C(c2ccc(F)cc2)=NN1c1ccc(Br)cc1	6	-50	88*	-89	34
COc1ccc(NS(=O)(=O)c2cc(NC(=O)c3cnc(C)cn3)ccc2N2CCCCC2)cc1	-7	-3	55*	-2	28
CCOC(=O)c1sc(NC(=O)c2ccc(S(=O)(=O)N3CCCCC3)cc2)nc1-c1ccccc1	-11	-3	65*	-5	12
Cc1ccc(-n2c(SCC(=O)c3ccc(O)c(O)c3)nnc2-c2ccccc2)cc1	.	2	.	-7	.
COc1cccc(-n2c(C)nn(C)c2=O)c1	3	.	-8	.	.
O=C(NCc1ccccc1)/C(=C/c1cccc([N+](=O)[O-])c1)NC(=O)c1ccco1	4	1	69*	-9	79*
Cc1cc2c(=O)oc(-c3ccccc3Br)nc2s1	-3	-78	59*	-91	65*
CCn1cc(C(=O)NCCC2=CCCCC2)c(=O)c2cc(S(=O)(=O)N(C)C)ccc21	39	3	80*	-1	82*
CCCCn1c(=O)n(CC(=O)Nc2c(CC)cccc2CC)c(=O)c2c1nc(CO)n2CCC	7	2	-4	4	.
COc1cc(/C=C2/C(=O)N(c3ccc(C)c(C)c3)N=C2C)cc([N+](=O)[O-])c1O	6	0	-7	-3	.
CCOc1ccccc1NC(=O)c1nc(S(=O)(=O)Cc2ccccc2)ncc1Cl	-16	0	60*	-7	59*
CC[C@@]12C(=O)N(c3ccccc3)C(=O)N1[C@H](c1cccc(C)c1)[C@@H]1C(=O)N(Cc3ccccc3)C(=O)[C@@H]12	0	4	3	4	.
